Measured values reported in PubChem BioAssay AID1851 (National Center for Advancing Translational Sciences (NCATS), 2009).
Where “and” joins values, the source holds several entries; their conditions need not be identical. Equal entries are not always repeated. Among all 16,000 compounds or so, about 4,000 (25%) were called active. Not shown: some 26% with an inconclusive outcome. Only a sample is shown. A number with no mark means an inactive call. Calls follow the shape of the dose curve; as a rule, active = well fitted curve in the direction sought with a large enough effect; inconclusive = small, poorly fitted or top-dose-only effect, or effect the other way; inactive = no such curve, though single readings can be large or run the other way.

What follows are compounds tested against Cytochrome P450 2C9 (Homo sapiens) (UniProt P11712) (assay: Cytochrome panel assay with activity outcomes). Conditions: recombinant CYP, pro-luciferin dealkylation, luminescence, p450-cyp2c9; series mostly up to 57.1 µM.
Sequence of Cytochrome P450 2C9 (Homo sapiens) (P11712 whole entry, looked up): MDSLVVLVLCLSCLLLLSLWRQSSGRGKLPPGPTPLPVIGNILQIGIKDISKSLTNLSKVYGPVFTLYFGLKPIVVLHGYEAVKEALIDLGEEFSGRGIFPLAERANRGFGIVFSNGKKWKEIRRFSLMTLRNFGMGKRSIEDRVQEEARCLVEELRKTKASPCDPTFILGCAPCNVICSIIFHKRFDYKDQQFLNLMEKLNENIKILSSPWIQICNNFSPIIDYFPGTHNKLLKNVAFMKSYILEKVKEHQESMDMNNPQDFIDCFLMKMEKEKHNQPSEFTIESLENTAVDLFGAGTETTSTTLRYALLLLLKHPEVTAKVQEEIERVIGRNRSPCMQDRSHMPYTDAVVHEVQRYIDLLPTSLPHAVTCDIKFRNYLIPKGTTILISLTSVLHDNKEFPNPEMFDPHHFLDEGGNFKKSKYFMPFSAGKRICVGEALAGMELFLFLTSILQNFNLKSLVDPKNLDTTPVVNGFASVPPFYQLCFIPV
% is scaled to controls: 0 for no effect and ±100 for the full control effect.

Compound	AC50	activity, negative = inhibition
COCOc1ccc(Br)cc1C(=O)[C@H]1O[C@H]1c1cccc(OC)c1	–	8.38% [at 11.4 µM]
Cn1nc(C(F)(F)F)c(C(=O)Nc2ccc(F)cc2F)c1Sc1ccc(C(F)(F)F)cc1	4.47 µM (active)	–
O=C(CSc1ccc(Cl)cc1)Nc1ccc(N2CCN(c3ccccc3)CC2)c(F)c1	inactive	–
Cn1cnc([N+](=O)[O-])c1SCC(=O)O	–	4.52% [at 11.4 µM]
N=C(N)SCCc1cnc[nH]1	inactive	–
CCCSC1=C(C#N)C(c2cccnc2)C(C(=O)OCC)=C(c2ccccc2)N1 (configuration not stated)	8.91 µM (active)	–
Cc1cc(-c2cc(-c3ccc(Cl)cc3)nc(N)c2C#N)co1	11.2 µM (active)	–
CCOC(=O)c1ccc(NC(=O)COc2ccccc2OC)cc1	17.8 µM (active)	–
Cc1ccc(=O)n(-c2ccccc2)c1	inactive	–
CC(=O)c1c(O)c(C)c(-c2ccccc2)n(-c2ccccc2)c1=O	14.1 µM (active)	–
Cc1cnc(CNc2ncnc3ccc(-c4ccccc4C(F)(F)F)cc23)cn1	–	-21.8% [at 2.29 µM]
C[N+](C)(C)CCCCCC[N+](C)(C)C	inactive	–
CN(C)c1ccc(-c2cncnc2Nc2ccc(F)cc2)cc1	–	-2.26% [at 2.29 µM]
O=C(NNC(=S)NC(=O)c1cccnc1)c1ccccc1	5.62 µM (active)	–
O=c1c(-c2ccc(F)cc2)nc2cnc(N3CCOCC3)nc2n1C1CC1	inactive	–
O=C(CCc1ccc(O)cc1)c1c(O)cc(O)cc1O	12.6 µM (active)	–
CCOc1cccc(NC(=O)CSc2nc(C)c3c(c2C#N)CCCC3)c1	inactive	–
O=C(CN1C(=O)NC2(CCCC2)C1=O)NCCC1=CCCCC1	inactive	–
CN(Cc1ccco1)c1cc(-c2cccnc2)ncn1	–	2.79% [at 2.29 µM]
Cc1ccccc1Cn1cc(NC(=O)CSc2nc3c(c(C(F)(F)F)n2)CCc2ccccc2-3)cn1	1.78 µM (active)	–
O=C(c1cccc(F)c1)N1CCC2(CCN(Cc3nccs3)CC2)CC1	15.8 µM (active)	–
CO[C@H]1COC(=O)C/C=C\[C@@H](C)COC(=O)[C@@H](CCSC)NC(=O)C/C=C\[C@@H]1C	–	-2.93% [at 11.4 µM] and 12.5% [at 11.4 µM]
CC(CC(=O)O)CC(=O)Nc1ccc(S(N)(=O)=O)cc1 (configuration not stated)	inactive	–

Compound	AC50	activity, negative = inhibition
CCCCc1cc2ccccc2c(OCCN(C)C)n1	inactive	–
CC(C)Oc1ccc(C(=O)Nc2ccc(NC(=O)c3ccco3)c(Cl)c2)cc1	14.1 µM (active)	–
c1ccc(CNc2ncncc2-c2cccnc2)cc1	–	-3.05% [at 2.29 µM]
CC(=NC1CCCCC1)c1ccccc1O	–	-0.794% [at 11.4 µM]
CCCCCN1CC(O)=C(c2nc(-c3ccc(Cl)cc3)cs2)C1=N	0.631 µM (active)	–
OC(CCCN1CCCCC1)(c1ccccc1)c1ccccc1	inactive	–
O=S(=O)(c1cccc(C(F)(F)F)c1)N1CCC(c2cc(-c3cccc4ccccc34)n[nH]2)CC1	inactive	–
N[C@@H](CO)C(=O)NNCc1ccc(O)c(O)c1O	inactive	–
CCC(CC)C(=O)NCCN1CCN(C(=O)C(CC)CC)CC1	inactive	–
Cn1c([N+](=O)[O-])cnc1COC(N)=O	–	29.3% [at 25.6 µM]
COCCNc1nc(-c2ccc(C(=O)N(C)C)cc2)nc2ccccc12	–	-2.68% [at 2.29 µM]
CN(C)C(=O)c1ccc(-c2cncnc2-n2ccnc2)cc1	–	12.6% [at 2.29 µM]
Cc1[nH]c(N)nc(=S)c1CCC(=O)O	–	2.61% [at 11.4 µM]
Cc1cccc(CNc2cc(-c3c(C)noc3C)ncn2)c1	–	-2.84% [at 2.29 µM]
CC(C)(C)c1nnc(NC(=O)c2cc(-c3ccccc3)nc3ccccc23)s1	7.08 µM (active)	–
O=c1nc(N2CCOCC2)ccn1-c1nc(-c2ccccc2)oc1-c1ccccc1	4.47 µM (active)	–
COCCn1c(=S)[nH]c2cc(C(=O)NC(C)C)ccc2c1=O	inactive	–
CN(C)c1ccc(-c2nc(NCCN3CCOCC3)c3ccccc3n2)cc1	–	10.3% [at 2.29 µM]
c1cncc(-c2cc(-c3cc(-c4cccnc4)n[nH]3)[nH]n2)c1	–	8.46% [at 11.4 µM]
O=C(c1cnccn1)N1CCC2(CC1)CN(Cc1cc(C(F)(F)F)cc(C(F)(F)F)c1)C2	inactive	–
CCSc1nc2c(c(=O)[nH]1)C(c1ccccn1)C1=C(CC(C)(C)CC1=O)N2 (configuration not stated)	inactive	–
CCCCCCN1C=CC(=C/C=C(\C#N)C(=O)OCC)C=C1	2.24 µM (active)	–
O=C(c1ccncc1)N1CCC2(CCN(Cc3ccccc3)CC2)CC1	inactive	–

Compound	AC50	activity, negative = inhibition
CCOC(=O)c1c(C)nc2sc3c(=O)n(-c4ccc(OC)cc4)nnc3c2c1-c1ccc(OC)cc1	10 µM (active)	–
O=C(/C=C/c1ccc2ccccc2c1)c1ccoc1	inactive	–
Cc1cc(C(=O)OC2CCOC2=O)c2ccccc2n1 (configuration not stated)	inactive	–
CCNc1ncc2nc(-c3ccc(Cl)cc3)c(=O)n(C)c2n1	inactive	–
Cc1ccc(C(=O)c2cn[nH]c2-c2cc(Cl)ccc2O)cc1	2.24 µM (active)	–
O=C(C[C@@H]1C=Cc2ccccc2N1C(=O)c1ccccc1)c1ccccc1	2.51 µM (active)	–
COc1ncc2nc(-c3cn(C)c4ccccc34)c(=O)n(CCC#N)c2n1	inactive	–
COCCN1C(=O)C(=O)/C(=C(/O)c2cccc(OC)c2)C1c1ccco1 (configuration not stated)	inactive	–
COC(=O)[C@@]1(Cc2ccc(F)cc2)[C@H]2c3cc(C(=O)N(C)C)n(Cc4ccc(Cl)c(C(F)(F)F)c4)c3C[C@H]2CN1C(=O)c1ccccc1	3.98 µM (active)	–
COc1ccc(-n2c(=O)c(CCc3ccccc3)nc3cnc(N(C)C)nc32)cc1	inactive	–
CSc1n[nH]c(-c2sccc2OCc2ccc(C)cc2)n1	5.01 µM (active)	–
O=C(c1ccc(CN2CCc3ccccc3C2)cc1)N1CCc2ccccc2C1	inactive	–
CC(C)(C)CC(=O)NC(=S)N1CCCCCC1	inactive	–
COc1ccc(COC(=O)N/N=C2/C[C@@H](O)[C@@H](O)[C@@H]3[C@@H]4C(=O)N([C@@H](C)c5ccccc5)C(=O)[C@H]4CC[C@H]23)cc1	–	0.0971% [at 11.4 µM]
C=CCn1c(C)c(C(C)=O)c(N2CCN(c3ccccc3)CC2)nc1=S	12.6 µM (active)	–
Clc1ccc(Sc2cc(N3CCOCC3)nc(-c3ccccc3)n2)cc1	10 µM (active)	–
O=C1CCC[C@@H](C(C(=O)OCc2ccccc2)C(=O)OCc2ccccc2)C1	3.16 µM (active)	–
COc1ccc(CCNC(=O)Cn2cnc3c2c(=O)n(C)c(=O)n3C)cc1OC	inactive	–
CO[C@@H]1COC(=O)C/C=C\[C@H](C)[C@@H](NS(=O)(=O)c2ccc(C)cc2)COC(=O)C/C=C\[C@@H]1C	–	-12.8% [at 11.4 µM] and 11% [at 11.4 µM]
COc1ccc(C(=O)/C=C(/C)N(C)C)cc1	inactive	–
Cn1cccc1C(=O)N1CCC2(CCCN(C(c3ccccc3)c3ccccc3)C2)CC1	12.6 µM (active)	–
COC(=O)Cn1c(=N)n(CCN2CCCCC2)c2ccccc21	inactive	–
Cc1cc(C(=O)Nc2c(C)n(C)n(-c3ccccc3)c2=O)c2ccccc2n1	inactive	–

Compound	AC50	activity, negative = inhibition
Cc1ccc(-c2nn(-c3ccccc3)cc2/C=N/NS(=O)(=O)c2ccccc2)cc1	7.94 µM (active)	–
Cc1ccc(NC(=S)NC2CCCC2)cc1	inactive	–
CN(C)c1ccc(-c2ccc3ncnc(N(C)C)c3c2)cc1	–	-17.4% [at 2.29 µM]
O=C(O)CCCCCCCC(=O)O	inactive	–
O=C(CCNC(=O)Cn1cnc2ccccc2c1=O)NCC1COc2ccccc2O1 (configuration not stated)	10 µM (active)	–
FC(F)(F)c1cccc(-c2nc3nc(Cl)c(Cl)nc3[nH]2)c1	3.98 µM (active)	–
O=C1C(C2=NC(C(=O)O)C3C(=O)N(c4ccc(Cl)cc4)C(=O)C23)=C(O)c2ccccc21 (configuration not stated)	inactive	–
Cc1ccc(S(=O)(=O)/N=C2/NC(=O)/C(=C/c3cccnc3)S2)cc1	0.0794 µM (active)	–
COCCn1c(=O)cnc2cnc(Oc3cccc(Cl)c3)nc21	15.8 µM (active)	–
CC(=O)[C@H]1CC[C@@H]2[C@H]3CC=C4C[C@@H](O)CC[C@]4(C)[C@H]3CC[C@]12C	inactive	–
O=C(Cn1ccc2ccccc2c1=O)N1CCN(c2cccc(Cl)c2)CC1	inactive	–
O[C@H](C[C@@H]1CCCCN1)c1ccc2c(c1)oc1ccccc12	–	-4.01% [at 11.4 µM]
O=C(Oc1oc(-c2ccco2)nc1C=Nc1ccc(Cl)cc1)c1ccco1	inactive	–
COc1ccc(CNC(C)(C)C)cc1Cl	inactive	–
Cc1cccc(OCCn2c(-c3ccco3)nc3ccccc32)c1	1.78 µM (active)	–
Cc1cc2c(c(=O)o1)[C@H](O)[C@H]1O[C@@H]1C2=O	–	10.8% [at 11.4 µM]
Cn1cc(-c2nc3cnc(N4CCNCC4)nc3n(Cc3ccc(F)cc3)c2=O)c2ccccc21	10 µM (active)	–
Cc1ccc(Cn2nnc3c(=O)[nH]c(C4CCN(C(=O)Cc5cccs5)CC4)nc32)cc1	0.708 µM (active)	–
O=C(Nc1ccc(S(=O)(=O)N2CCOCC2)cc1)c1ccc(CN2CCc3ccccc3C2)cc1	8.91 µM (active)	–
COCCNc1cc(-c2c(C)noc2C)ncn1	–	6.99% [at 2.29 µM]
O=C(NNC(=O)C1CCCCC1)c1cnccn1	inactive	–
Cc1cccc(CN2CCN(CC(=O)O)C2=O)c1	inactive	–
Cc1occc1C(=O)NNC(=O)Cc1ccccc1	inactive	–
